According to PubChem BioAssay (NCI):
Compounds without any hit were thinned out: in the full panel of roughly 83,000, 20% have a hit.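 Testing used 96-well plates and a 48-hour single-concentration exposure. Example: -40 means 40% of the starting cells died.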 Values without a mark were called inactive. The source made the active and inactive calls. Rule for the calls: active = growth percent below 10; inactive = the rest.

Experiments:
Assay in all cases: NCI-60 one-dose screen, 48 h (100 = growth as untreated, 0 = no growth, -100 = all killed)
Settings in all cases: 10 µM unless noted
SK-MEL-2 melanoma = system: SK-MEL-2 melanoma
EKVX NSCLC = system: EKVX NSCLC
SN12C renal = system: SN12C renal
UO-31 renal = system: UO-31 renal
TK-10 renal = system: TK-10 renal
ACHN renal = system: ACHN renal
CAKI-1 renal = system: CAKI-1 renal
A498 renal = system: A498 renal
CCRF-CEM leukemia = system: CCRF-CEM leukemia
SR leukemia = system: SR leukemia
RPMI-8226 leukemia = system: RPMI-8226 leukemia
OVCAR-8 ovarian = system: OVCAR-8 ovarian
OVCAR-5 ovarian = system: OVCAR-5 ovarian
OVCAR-4 ovarian = system: OVCAR-4 ovarian
SK-OV-3 ovarian = system: SK-OV-3 ovarian
IGROV1 ovarian = system: IGROV1 ovarian
OVCAR-3 ovarian = system: OVCAR-3 ovarian
HS 578T breast = system: HS 578T breast
NCI/ADR-RES ovarian = system: NCI/ADR-RES ovarian

SMILES | growth (SK-MEL-2 melanoma) | growth (EKVX NSCLC) | growth (SN12C renal) | growth (UO-31 renal) | growth (TK-10 renal) | growth (ACHN renal) | growth (CAKI-1 renal) | growth (A498 renal) | growth (CCRF-CEM leukemia) | growth (SR leukemia) | growth (RPMI-8226 leukemia) | growth (OVCAR-8 ovarian) | growth (OVCAR-5 ovarian) | growth (OVCAR-4 ovarian) | growth (SK-OV-3 ovarian) | growth (IGROV1 ovarian) | growth (OVCAR-3 ovarian) | growth (HS 578T breast) | growth (NCI/ADR-RES ovarian)
COC(=O)[C@]12CC[C@@H](C)[C@H](C)[C@@H]1C1=CC[C@@H]3[C@@]4(C)C(C=O)=C[C@@](C)(CO)[C@@H]4[C@H](O)C[C@@]3(C)[C@]1(C)CC2 | -31.7% (active) | 7.75% (active) | 1.62% (active) | -31.5% (active) | -18.8% (active) | -81.6% (active) | -28.7% (active) | -5.03% (active) | 1.38% (active) | -20.4% (active) | -10.1% (active) | -2.42% (active) | -19.7% (active) | -5.06% (active) | 3.19% (active) | 3.94% (active) | -91.9% (active) | -15.6% (active) | -10.2% (active)
COc1cccc(-c2nn(-c3ccccc3)cc2-c2ccnc(NCCNC(=O)Nc3ccc(Cl)c(Cl)c3)c2)c1 | -12.1% (active) | 46.3% | 11.5% | -13.1% (active) | 40.2% | 14.6% | 24.5% | -9.43% (active) | 8.1% (active) | -26.4% (active) | 11.9% | 7.05% (active) | 41.7% | 36.4% | 9.85% (active) | 44% | -6.87% (active) | -22.1% (active) | -22.2% (active)
COc1cc2ncn3c(=O)c4c5c(sc4nc3c2cc1OC)CCCC5 | 91.4% | 83.2% | 109% | 95.7% | 140% | 103% | 92.5% | 112% | 137% | 134% | 105% | 107% | 98.8% | 92.7% | 97.5% | 98.8% | 100% | 94.7% | 96%
COc1cc(N=Nc2ccc(N)cc2)c(OC)cc1N=Nc1ccccc1.[Cl][Zn][Cl] | 112% | 103% | 102% | 53.1% | 140% | 91.1% | 75.1% | 116% | 106% | 93.2% | 90.9% | 98.8% | 96.4% | 92.3% | 96.5% | 47.6% | 99.8% | 107% | 95.8%
FC(F)(F)c1cc(Nc2ccc3cc(OCCCN4CCOCC4)ccc3n2)ccc1Cl | 46% | 62.2% | 49.4% | 27.6% | 43.3% | 29.5% | 86.1% | 36.4% | 3.89% (active) | -12.3% (active) | 7.22% (active) | 31.3% | 59.1% | 48.6% | 58.3% | 54.3% | 48.1% | 6.22% (active) | 44.9%
CCCCn1c(=O)c2c(nc3n2CCCN3CCc2ccc(OCC(=O)NCCN(CC)CC)cc2)n(CCCC)c1=O | 73.8% | 70.5% | 64.6% | 43.2% | 71.7% | 78.3% | 77.6% | 1.86% (active) | 24.6% | -22% (active) | 61.5% | 60.8% | 94% | 52.3% | 51.8% | 59.3% | 71.2% | 20.8% | 60.7%
Cc1cc(NCCCCNc2ccnc3cc(Cl)ccc23)nc(Nc2ccc(C(=O)N3CCCCC3)cc2)n1 | -63.1% (active) | 41.1% | 29.6% | 33.5% | -49.2% (active) | -4.47% (active) | 79.5% | 53.4% | -20% (active) | -29% (active) | -35.8% (active) | 7.65% (active) | 82.7% | 34.8% | 97.2% | 29.8% | 8.51% (active) | -28.9% (active) | 47.5%
O=C1/C(=C/c2ccc(F)cc2)C=C(c2ccccc2)N1CCc1ccccc1 | 55.5% | 56.9% | 58.3% | 51% | 62.4% | 38.6% | 76% | 81.3% | 95% | 46.5% | 89.3% | 45.6% | 78.7% | 39.3% | 29.1% | 62.3% | 53.1% | 42.1% | 58.2%
COc1cccc(C(=O)NCCCNc2cc(-c3cn(-c4ccccc4)nc3-c3cccc(OC)c3)ccn2)c1 | 70.2% | 60.1% | 61.1% | 26.6% | 55.2% | 60.9% | 65.4% | 49.2% | 24.7% | 8.19% (active) | 25.3% | 26.7% | 82.1% | 37.9% | 48.8% | 58.9% | 53.3% | 47.5% | 22.1%
S=C(Cc1ccc2c(c1)CCCC2)N1CCOCC1 | 87.1% | 97.5% | 101% | 92.2% | 106% | 101% | 102% | 101% | 119% | 94.7% | 112% | 104% | 99.2% | 96.6% | 98.2% | 101% | 107% | 115% | 105%
COC(=O)[C@]12CC[C@@H](C)[C@H](C)[C@@H]1C1=CC[C@@H]3[C@@]4(C)C(C=O)=C[C@@](C)(COC(=O)/C=C/c5ccccc5)[C@@H]4[C@H](O)C[C@@]3(C)[C@]1(C)CC2 | -23.5% (active) | 26.9% | 3.47% (active) | 3.64% (active) | 26% | -14.7% (active) | 15% | 19.6% | 16.4% | -6.65% (active) | 1.62% (active) | 9.9% (active) | 7.64% (active) | 21.4% | 18.6% | 23.9% | -75.9% (active) | -8.26% (active) | 17.9%
Cc1cc(NCc2cc(Nc3ccnc4cc(Cl)ccc34)ccc2F)nc(N2CCOCC2)n1 | 84.6% | 54.3% | 31.4% | -47.8% (active) | -10.4% (active) | -79.5% (active) | 60.3% | 51.7% | 1.04% (active) | -13% (active) | 29.4% | 36.3% | 76.5% | 7.29% (active) | 0.55% (active) | 49.7% | 16.1% | 16.5% | 25%
CCCCCCCCCCCCCCCCCCOc1ccccc1CC(=O)OCCC[N+](C)(C)C | 87.7% | 79% | 36% | 90.1% | 50.1% | 67.5% | 43.6% | 98.5% | 25.7% | 56.6% | 38.1% | 43.8% | 46.9% | 35% | 94.2% | -15.2% (active) | 64.3% | 67.2% | 100%
COC(=O)[C@]12CC[C@@H](C)[C@H](C)[C@@H]1C1=CC[C@@H]3[C@@]4(C)C(C=O)=C[C@@](C)(COC(C)=O)[C@@H]4C(=O)C[C@@]3(C)[C@]1(C)CC2 | 43% | 36.1% | 43.6% | 34.1% | 36.8% | 23.5% | 44.6% | 60.5% | 43.9% | 48.3% | 26% | 41.5% | 68.8% | 38.1% | 42.3% | 46.3% | 39.1% | 65.1% | 34%
COc1cccc(-c2nn(-c3ccccc3)cc2-c2ccnc(NCCCNC(=O)Nc3ccc(Cl)c(Cl)c3)c2)c1 | -53.9% (active) | 37.8% | 37.5% | -34.4% (active) | 45.7% | 32.9% | 24% | 4.95% (active) | 1.35% (active) | -32.8% (active) | -2.49% (active) | 1.46% (active) | 54.4% | 30.9% | 22.2% | 36.6% | 29.5% | -26.1% (active) | -20.3% (active)
CC(C)(C)C(CCc1ccc(Cl)cc1)N1CCN(C2CCCCC2)CC1 (centres undefined) | 72.9% | 70.1% | 45.7% | 32.6% | 96.2% | 51.3% | 35.8% | 78% | 25.9% | -13.2% (active) | 24.4% | 60.3% | 60.2% | 42.6% | 59.9% | 62.8% | 41.6% | 68.9% | 60.6%
